Data published in PubChem BioAssay AID1159580 (chemical genetic matrix, 2015).
In all, about 5,500 compounds went through this assay and about 2,000 (36%) were called active. Inconclusive results (about 18%) are left out. Rule as the data show it: active = normalized growth mostly below about 0.91 (no sharp cut-off); inconclusive = no clear call, values can overlap the other calls; inactive = mostly above about 0.92. Some of the results follow.

Assay: chemical genetic growth profiling, strain panel (AID 1159580);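 also: tested at 20 µM; growth read once vehicle control cultures reached saturation at 30 °C; 1 = growth at the plate median or of vehicle wells; lower values mean less growth of the strain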
Settings: growth OD

Measured: normalized growth

O=C(O)CN1C(=O)c2cccc3cccc(c23)C1=O
inactive: S. cerevisiae deletion strains, locus YJR043C, strain POL32, hits give low values 1.03 | S. cerevisiae deletion strains, locus YJR066W, strain TOR1, hits give low values 0.975 | S. cerevisiae deletion strains, locus YKL009W, strain mrt4, hits give low values 0.987 | S. cerevisiae deletion strains, locus YKL068W, hits give low values 0.991 | S. cerevisiae deletion strains, locus YKL085W, strain MDH1 (second series), hits give low values 0.978 | S. cerevisiae deletion strains, locus YKL085W, strain MDH1, hits give low values 0.978 | S. cerevisiae deletion strains, locus YKL160W, strain elf1, hits give low values 0.956 | S. cerevisiae deletion strains, locus YKL190W, strain CNB1, hits give low values 1 | S. cerevisiae deletion strains, locus YKR001C, strain vps1, hits give low values 1.01 | S. cerevisiae deletion strains, locus YKR026C, strain gcn3, hits give low values 0.996 | S. cerevisiae deletion strains, locus YKR091W, strain srl3, hits give low values 0.986 | S. cerevisiae deletion strains, locus YLL001W, strain dnm1, hits give low values 0.966 | S. cerevisiae deletion strains, locus YLL026W, hits give low values 0.996 | S. cerevisiae deletion strains, locus YLL041C, strain sdh2, hits give low values 0.983 | S. cerevisiae deletion strains, locus YLR027C, strain aat2, hits give low values 0.996 | S. cerevisiae deletion strains, locus YLR039C, strain RIC1, hits give low values 1 | S. cerevisiae deletion strains, locus YLR058C, strain SHM2, hits give low values 1 | S. cerevisiae deletion strains, locus YLR102C, strain apc9, hits give low values 0.986 | S. cerevisiae deletion strains, locus YLR113W, strain HOG1, hits give low values 0.935 | S. cerevisiae deletion strains, locus YLR221C, strain rsa3, hits give low values 0.977 | S. cerevisiae deletion strains, locus YLR258W, strain gsy2, hits give low values 0.988 | S. cerevisiae deletion strains, locus YLR262C, strain YPT6 (second series), hits give low values 0.947 | S. cerevisiae deletion strains, locus YLR262C, strain YPT6, hits give low values 0.985 | S. cerevisiae deletion strains, locus YLR268W, strain sec22, hits give low values 0.983 | S. cerevisiae deletion strains, locus YLR320W, strain mms22, hits give low values 0.944 | S. cerevisiae deletion strains, locus YLR330W, strain CHS5, hits give low values 0.989 | S. cerevisiae deletion strains, locus YLR342W, strain FKS1 (second series), hits give low values 1.02 | S. cerevisiae deletion strains, locus YLR342W, strain FKS1, hits give low values 0.978 | S. cerevisiae deletion strains, locus YLR357W, strain rsc2, hits give low values 0.965 | S. cerevisiae deletion strains, locus YLR370C, strain arc18, hits give low values 0.973 | S. cerevisiae deletion strains, locus YLR371W, strain rom2, hits give low values 0.989 | S. cerevisiae deletion strains, locus YLR384C, strain iki3, hits give low values 0.973 | S. cerevisiae deletion strains, locus YLR418C, strain cdc73, hits give low values 0.988 | S. cerevisiae deletion strains, locus YML016C, strain PPZ1, hits give low values 1 | S. cerevisiae deletion strains, locus YML032C, strain rad52, hits give low values 1 | S. cerevisiae deletion strains, locus YML120C, strain ndi1, hits give low values 0.958 | S. cerevisiae deletion strains, locus YML124C, strain tub3, hits give low values 0.999 | S. cerevisiae deletion strains, locus YMR058W, strain fet3, hits give low values 0.98 | S. cerevisiae deletion strains, locus YMR078C, strain ctf18, hits give low values 0.982 | S. cerevisiae deletion strains, locus YMR125W, strain sto1, hits give low values 0.979 | S. cerevisiae deletion strains, locus YMR129W, hits give low values 0.996 | S. cerevisiae deletion strains, locus YMR205C, strain PFK2, hits give low values 0.954 | S. cerevisiae deletion strains, locus YMR223W, strain ubp8, hits give low values 0.977 | S. cerevisiae deletion strains, locus YMR231W, strain pep5, hits give low values 0.992 | S. cerevisiae deletion strains, locus YMR307W, strain GAS1, hits give low values 1.01 | S. cerevisiae deletion strains, locus YNL067W, strain RPL9B, hits give low values 1.05 | S. cerevisiae deletion strains, locus YNL071W, strain lat1, hits give low values 0.933 | S. cerevisiae deletion strains, locus YNL153C, strain GIM3, hits give low values 1.08 | S. cerevisiae deletion strains, locus YNL183C, strain NPR1, hits give low values 0.953 | S. cerevisiae deletion strains, locus YNL209W, strain ssb2, hits give low values 0.986 | S. cerevisiae deletion strains, locus YNL233W, strain BNI4, hits give low values 1.03 | S. cerevisiae deletion strains, locus YNL248C, strain rpa49, hits give low values 0.969 | S. cerevisiae deletion strains, locus YNL250W, strain rad50, hits give low values 0.941 | S. cerevisiae deletion strains, locus YNL271C, strain bni1, hits give low values 0.998 | S. cerevisiae deletion strains, locus YNL298W, strain CLA4, hits give low values 0.984 | S. cerevisiae deletion strains, locus YNL307C, strain MCK1, hits give low values 0.994 | S. cerevisiae deletion strains, locus YNL322C, strain KRE1 (second series), hits give low values 0.987 | S. cerevisiae deletion strains, locus YNR049C, strain mso1, hits give low values 0.981 | S. cerevisiae deletion strains, locus YNR052C, strain pop2, hits give low values 0.969 | S. cerevisiae deletion strains, locus YOL006C, strain TOP1, hits give low values 1.08 | S. cerevisiae deletion strains, locus YOL012C, strain htz1 0.878 | S. cerevisiae deletion strains, locus YOL147C, strain pex11, hits give low values 0.988 | S. cerevisiae deletion strains, locus YOR001W, strain rrp6, hits give low values 0.974 | S. cerevisiae deletion strains, locus YOR061W, strain CKA2, hits give low values 1.01 | S. cerevisiae deletion strains, locus YOR069W, strain VPS5, hits give low values 0.998 | S. cerevisiae deletion strains, locus YOR070C, strain gyp1, hits give low values 0.99 | S. cerevisiae deletion strains, locus YOR080W, strain dia2, hits give low values 0.989 | S. cerevisiae deletion strains, locus YOR083W, strain WHI5, hits give low values 0.967 | S. cerevisiae deletion strains, locus YOR106W, strain vam3, hits give low values 0.955 | S. cerevisiae deletion strains, locus YOR136W, strain idh2, hits give low values 0.991 | S. cerevisiae deletion strains, locus YOR144C, strain elg1, hits give low values 0.987 | S. cerevisiae deletion strains, locus YOR184W, strain ser1, hits give low values 1.02 | S. cerevisiae deletion strains, locus YOR231W, strain MKK1, hits give low values 0.977 | S. cerevisiae deletion strains, locus YOR265W, strain rbl2, hits give low values 0.985 | S. cerevisiae deletion strains, locus YOR270C, strain vph1, hits give low values 0.876 | S. cerevisiae deletion strains, locus YOR290C, strain snf2, hits give low values 0.943 | S. cerevisiae deletion strains, locus YOR316C, strain cot1, hits give low values 0.992 | S. cerevisiae deletion strains, locus YPL051W, strain arl3, hits give low values 0.97 | S. cerevisiae deletion strains, locus YPL078C, strain atp4, hits give low values 0.976 | S. cerevisiae deletion strains, locus YPL106C, strain sse1, hits give low values 0.954 | S. cerevisiae deletion strains, locus YPL240C, strain hsp82, hits give low values 0.98 | S. cerevisiae deletion strains, locus YPL256C, strain CLN2, hits give low values 0.961 | S. cerevisiae deletion strains, locus YPR119W, strain clb2, hits give low values 0.987 | S. cerevisiae deletion strains, locus YPR141C, strain kar3, hits give low values 0.994 | S. cerevisiae deletion strains, locus YPR163C, strain tif3, hits give low values 0.99 | S. cerevisiae deletion strains, locus YPR167C, strain met16, hits give low values 0.986 | S. cerevisiae deletion strains, strain wtn01, hits give low values 0.976 | S. cerevisiae strains, strain wild type, hits give low values 1
